Reference: PubChem BioAssay (NCI)
The panel holds about 83,000 compounds, 20% with a hit somewhere; the sample as a whole holds those more often.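 The endpoint reported here, percent growth, reads 100 for growth as untreated, 0 for no net growth and -100 for all cells dead.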 The source made the active and inactive calls. Rule for the calls: active = growth percent below 10; inactive = the rest.

Tests used:
Test in all cases: NCI-60 one-dose screen, 48 h (100 = growth as untreated, 0 = no growth, -100 = all killed)
Conditions in all cases: 10 µM unless noted
SK-MEL-2 melanoma = tested on: SK-MEL-2 melanoma
EKVX NSCLC = tested on: EKVX NSCLC
SN12C renal = tested on: SN12C renal
UO-31 renal = tested on: UO-31 renal
TK-10 renal = tested on: TK-10 renal
CAKI-1 renal = tested on: CAKI-1 renal
A498 renal = tested on: A498 renal
CCRF-CEM leukemia = tested on: CCRF-CEM leukemia
MOLT-4 leukemia = tested on: MOLT-4 leukemia
ACHN renal = tested on: ACHN renal

Measured: growth

O=C1/C(=C/c2ccc(Br)cc2)COc2ccc(O)cc21
inactive: SK-MEL-2 melanoma 107% | EKVX NSCLC 98.5% | SN12C renal 73.3% | UO-31 renal 47.9% | TK-10 renal 99.1% | CAKI-1 renal 80.1% | A498 renal 103% | MOLT-4 leukemia 16.6%
active: CCRF-CEM leukemia 1.32%

CCN1C(=O)N(CC)C2C1NN=c1s/c(=C\c3ccc(F)cc3)c(=O)n12 (stereo not drawn)
inactive: SK-MEL-2 melanoma 55.3% | EKVX NSCLC 56.3% | SN12C renal 31.5% | UO-31 renal 41.7% | TK-10 renal 64.8% | CAKI-1 renal 33% | A498 renal 23.4% | MOLT-4 leukemia 14.3%
active: CCRF-CEM leukemia 4.82%

C(=N\Nc1nnc2n1N=C(c1ccccc1)CS2)/c1ccc(OCc2ccccc2)cc1
inactive: SK-MEL-2 melanoma 104% | EKVX NSCLC 101% | SN12C renal 98.6% | UO-31 renal 79.5% | TK-10 renal 98.2% | CAKI-1 renal 107% | A498 renal 108% | CCRF-CEM leukemia 97.2% | MOLT-4 leukemia 92.8%

CN(C)c1ccc(/C=N/NC(=O)CSc2nc3sc4c(c3c(=O)n2-c2ccccc2)CCCCC4)cc1
active: CAKI-1 renal 8.87%
inactive: SK-MEL-2 melanoma 78.6% | EKVX NSCLC 47% | SN12C renal 55.5% | UO-31 renal 77.8% | TK-10 renal 64.9% | A498 renal 34.8% | CCRF-CEM leukemia 70.9% | MOLT-4 leukemia 71.8%

CN(CCNc1ccc(C(=N)N)cc1)c1ccc(C(=N)N)cc1
active: CCRF-CEM leukemia 7.18%
inactive: SK-MEL-2 melanoma 90.4% | EKVX NSCLC 84.1% | SN12C renal 39.3% | UO-31 renal 88.3% | TK-10 renal 94.1% | CAKI-1 renal 62% | A498 renal 57.7% | MOLT-4 leukemia 87.6%

CCOC(=O)C1=CCC(n2cc(F)c(=O)[nH]c2=O)O1 (stereo not drawn)
inactive: SK-MEL-2 melanoma 103% | EKVX NSCLC 118% | SN12C renal 104% | UO-31 renal 87.8% | TK-10 renal 110% | CAKI-1 renal 102% | A498 renal 99.9% | CCRF-CEM leukemia 97.4% | MOLT-4 leukemia 92.9%

[2H]C([2H])([2H])Oc1ccc(/C=C/C(=O)/C=C(O)/C=C/c2ccc(OC([2H])([2H])[2H])c(OC([2H])([2H])[2H])c2)cc1OC([2H])([2H])[2H]
inactive: SK-MEL-2 melanoma 86.3% | EKVX NSCLC 53.1% | SN12C renal 28.3% | UO-31 renal 11.4% | TK-10 renal 54.4% | CAKI-1 renal 41.3% | A498 renal 116% | CCRF-CEM leukemia 22.3% | MOLT-4 leukemia 60.6%

CNc1nc2ncc(-c3c(C)noc3C)cc2n1Cc1ccccc1
inactive: SK-MEL-2 melanoma 67.4% | EKVX NSCLC 62.6% | SN12C renal 71.1% | UO-31 renal 21.3% | TK-10 renal 24.3% | CAKI-1 renal 36.7% | CCRF-CEM leukemia 50.5% | MOLT-4 leukemia 48.9%
active: A498 renal 0.868%

CCCS(=O)(=O)Nc1cccc(Nc2ncnc3cc(NC(=O)CCl)ccc23)c1Cl
active: SK-MEL-2 melanoma -32.1% | EKVX NSCLC -14.9% | SN12C renal -76% | UO-31 renal -95% | TK-10 renal -36.4% | CAKI-1 renal -74.6% | A498 renal 9.01% | CCRF-CEM leukemia 3.74% | MOLT-4 leukemia 4.33%

COc1ccc(S(=O)(=O)NC2c3ccccc3CC2O)cc1OC (stereo not drawn)
inactive: SK-MEL-2 melanoma 104% | EKVX NSCLC 103% | SN12C renal 96.1% | UO-31 renal 78.8% | TK-10 renal 112% | CAKI-1 renal 102% | A498 renal 92.7% | CCRF-CEM leukemia 101% | MOLT-4 leukemia 103%

CCOC(=O)c1c(C)n2c(=O)cc(C)c3c(OC(C)=O)c(OC(C)=O)cc1c32
inactive: SK-MEL-2 melanoma 87% | EKVX NSCLC 93.1% | SN12C renal 74.3% | UO-31 renal 71% | TK-10 renal 96% | CAKI-1 renal 72.2% | A498 renal 116% | MOLT-4 leukemia 19.3%
active: CCRF-CEM leukemia 3.61%

N#Cc1nn(-c2ccccn2)c(N)c1C#N
inactive: SK-MEL-2 melanoma 93.7% | EKVX NSCLC 94% | SN12C renal 105% | UO-31 renal 91.1% | TK-10 renal 98.7% | CAKI-1 renal 92.7% | A498 renal 106% | CCRF-CEM leukemia 105% | MOLT-4 leukemia 92.9%

COc1cc2nc3cc([N+](=O)[O-])ccc3c(NCCCNCCO)c2cc1OC
inactive: UO-31 renal 48.9% | CAKI-1 renal 55.5%
active: SK-MEL-2 melanoma -44.3% | EKVX NSCLC 7.46% | SN12C renal -33.3% | TK-10 renal -4.55% | A498 renal -80.2% | CCRF-CEM leukemia 0.0749% | MOLT-4 leukemia 2.59%

CCN1CCN(c2cc(C(=O)Nc3cccc(Nc4ccc5c(OC)cccc5n4)c3)cc(C(F)(F)F)c2)CC1
active: UO-31 renal -8.51% | CAKI-1 renal 6.06% | CCRF-CEM leukemia 6.94% | MOLT-4 leukemia -14.5%
inactive: SK-MEL-2 melanoma 65.3% | EKVX NSCLC 46.2% | SN12C renal 25.4% | TK-10 renal 36% | A498 renal 57.6%

C/C(=N\NC(=O)c1ccc(C(C)(C)C)cc1)c1ccc(O)cc1O
inactive: SK-MEL-2 melanoma 42.8% | EKVX NSCLC 22% | SN12C renal 33.7% | UO-31 renal 16.8% | TK-10 renal 40.5% | ACHN renal 16.5% | A498 renal 42.3% | CCRF-CEM leukemia 14.5% | MOLT-4 leukemia 18.2%

CCCC1Cc2cc(-n3nc(C)c4c3CC(C)(C)CC4=O)cc(NC3CCC(O)CC3)c2C(=O)N1 (stereo not drawn)
inactive: SK-MEL-2 melanoma 48.7% | EKVX NSCLC 62.8% | SN12C renal 38% | UO-31 renal 28.9% | TK-10 renal 38.2% | CAKI-1 renal 30.4% | A498 renal 37.6% | CCRF-CEM leukemia 35% | MOLT-4 leukemia 16.8%

Nc1c(C(=O)c2ccc(Cl)cc2)sc(Nc2ccccc2)c1-c1nc2ccccc2s1
active: TK-10 renal -13.3%
inactive: SK-MEL-2 melanoma 38.5% | EKVX NSCLC 59.9% | SN12C renal 82.6% | UO-31 renal 19.3% | CAKI-1 renal 25.2% | A498 renal 46.2% | CCRF-CEM leukemia 60.3% | MOLT-4 leukemia 76.5%

COC(=O)c1cc(-c2cc(OC)c(OC)c(OC)c2)[nH]c1N/N=C/c1c(Cl)cccc1Cl
inactive: EKVX NSCLC 64.4% | SN12C renal 40.6% | UO-31 renal 40.9% | CCRF-CEM leukemia 35.6% | MOLT-4 leukemia 33.2%
active: SK-MEL-2 melanoma -21.2% | TK-10 renal -47.6% | CAKI-1 renal 7.04% | A498 renal -63.6%

C#Cc1c(I)n(C2OC(CO[Si](C)(C)C(C)(C)C)C3OC(C)(C)OC32)c(=O)[nH]c1=O (stereo not drawn)
active: UO-31 renal -77.3% | TK-10 renal -62.3% | CCRF-CEM leukemia -29.7% | MOLT-4 leukemia -25.5%
inactive: SK-MEL-2 melanoma 59.9% | EKVX NSCLC 96.7% | SN12C renal 89.7% | ACHN renal 49.7% | A498 renal 102%

CCOC(=O)c1c(C)c2c(n1Cc1ccccc1)CSc1cc(C#N)c(=O)[nH]c1-2
inactive: SK-MEL-2 melanoma 92.2% [100 µM] | EKVX NSCLC 67.1% [100 µM] | SN12C renal 80.6% [100 µM] | UO-31 renal 85.6% [100 µM] | TK-10 renal 40.5% [100 µM] | ACHN renal 49.3% [100 µM] | A498 renal 92% [100 µM] | CCRF-CEM leukemia 90.4% [100 µM] | MOLT-4 leukemia 118% [100 µM]

C=C(C)[C@@H]1CC[C@]2(COCCCNCCCN)CC[C@]3(C)[C@H](CC[C@@H]4[C@@]5(C)CC[C@H](OCCCN)C(C)(C)[C@@H]5CC[C@]43C)[C@@H]12
inactive: SK-MEL-2 melanoma 92.6% | EKVX NSCLC 47.6% | UO-31 renal 38.9% | CAKI-1 renal 51.9% | A498 renal 90.3%
active: SN12C renal -83.1% | TK-10 renal -10.4% | CCRF-CEM leukemia -37.8% | MOLT-4 leukemia -15.6%

COC(=O)c1sc(-c2ccc(C)cc2)cc1O
inactive: SK-MEL-2 melanoma 99% | EKVX NSCLC 101% | SN12C renal 101% | UO-31 renal 94.1% | ACHN renal 112% | CAKI-1 renal 94.3% | A498 renal 98.5% | CCRF-CEM leukemia 103% | MOLT-4 leukemia 87.7%

CCOC(=O)c1cnc2sc(-c3ccc(OC)cc3)nc2c1Cl
inactive: SK-MEL-2 melanoma 102% | EKVX NSCLC 90.4% | SN12C renal 102% | UO-31 renal 78.8% | ACHN renal 105% | CAKI-1 renal 95% | A498 renal 86.8% | CCRF-CEM leukemia 96.4% | MOLT-4 leukemia 97.3%

CN1C(=O)N(C)C2C1NN=c1s/c(=C\c3ccccc3F)c(=O)n12 (stereo not drawn)
active: A498 renal 1.45%
inactive: SK-MEL-2 melanoma 42.5% | EKVX NSCLC 48.3% | SN12C renal 26% | UO-31 renal 42.6% | ACHN renal 36.8% | CAKI-1 renal 31.4% | CCRF-CEM leukemia 11% | MOLT-4 leukemia 15.8%

Nc1nc(N)c2c(n1)NC(c1ccc3c(c1)OCO3)CC(c1cccc(Nc3ccncc3)c1)=N2 (stereo not drawn)
inactive: SK-MEL-2 melanoma 86% | EKVX NSCLC 89.1% | SN12C renal 94.6% | UO-31 renal 96.1% | ACHN renal 110% | CAKI-1 renal 78.8% | A498 renal 93% | CCRF-CEM leukemia 70% | MOLT-4 leukemia 71.2%

Cc1ccc2c(c1)CC(O)CC1C(=O)N(CCO)CC(=O)N21 (stereo not drawn)
inactive: SK-MEL-2 melanoma 86.2% | EKVX NSCLC 104% | SN12C renal 100% | UO-31 renal 95.8% | ACHN renal 104% | CAKI-1 renal 92.6% | A498 renal 99.4% | CCRF-CEM leukemia 104%
